One may read the inhibition as the change of the read-out against control, counted positive when it falls. Usually viability stands for a read-out of living cells in per cent, often relative to untreated cells.

Structures are written as SMILES. Results filed as inconclusive are left out. Activity calls are given as the source filed them. Unless noted, how the calls were made is not given here.

Assay [1] in a line: compounds altering circadian rhythm period length – cell-based, LOPAC library, luminescence reporter (AID 2774).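 Further: values are relative to mean of DMSO wells on each plate.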 The conditions noted are these: circadian reporter cells, at 7 µM, actives lie on both sides.
Assay [2] deals with Hepatitis C virus NS3 helicase. Kind of assay: blockers of NS3h binding to ssDNA – biochemical, fluorescence polarization, LOPAC1280 library, primary screen (AID 687035; in the data active means inhibition above about 37%). The conditions noted are these: Purified HCV NS3 helicase, Cy5-dT15 ssDNA binding fluorescence polarization; stronger effect = higher value; concentration not given here.
A short description of assay [3]: compounds altering Cy5-DNA-NS3h complex signal – biochemical, LOPAC1280, artefact control for HCV NS3 helicase inhibitor project (AID 687037). The conditions noted are these: Cy5-DNA-NS3h complex fluorescence interference counterscreen. On the technique in general: Counterscreens check selectivity or assay interference.
The nature of assay [4]: viability loss with induced miR-34 in A549 – imaging, A549 dox-inducible miR-34, nuclei and caspase counts, primary screen (AID 1347080;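 active means compounds whose cell count with miR-34 switched on is under 0.7 times the count with it off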). The conditions noted are these: A549 miR-34 inducible, Hoechst nuclei count, 48 h.
Assay [5] is described as follows: blockers of cellular phospholipid synthesis – cell-based, LOPAC library, screen 4, primary screen (AID 1347384). The conditions noted are these: animal cells, phospholipid biosynthesis inhibition screen; at 10 µM.
Assay [6] in a line: galactose survival enhancers in mitochondrial complex I cybrids – cell-based, galactose medium, ATP luminescence, primary screen (AID 1645843;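 active means z-score of at least 1.8 in each of two replicates, scored against plate mean and spread of sample wells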;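 further: positive z means more ATP and so rescue of galactose-driven cybrid death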). The conditions noted are these: complex I mutant cybrid cells, 72 h, stronger effect = higher value.
A short description of assay [7]: compounds altering viability of human ES cells (AID 493140).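 Further: cells exposed to compounds for four days before counting.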 The conditions noted are these: human embryonic stem cell survival screen; stronger effect = higher value.
Assay [8] can be described thus: P. berghei load reduction in hepatocytes – cell-based, HepG2, luciferase luminescence, HepG2 viability, primary screen (AID 624349; in the data active means parasite load remaining mostly below about 12%, no sharp cut-off; inactive means mostly above about 10%;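 further: 100% = mean of DMSO negative control wells on the same plate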). The conditions noted are these: P. berghei liver stage in HepG2, luciferase luminescence, concentration not given here; parasite load remaining: stronger effect = lower value; viability: measured here: HepG2 viability without parasites.
The target in assay [9] is ATP-dependent translocase ABCB1 (Homo sapiens) (UniProt P08183). Kind of assay: P-glycoprotein substrate transport blockade – cell-based (AID 377; in the data active means fluorescence slope change above about 50%). The conditions noted are these: MDR1-expressing cells, fluorescent substrate accumulation slope; stronger effect = higher value; concentration not given here.
[10] abbreviates: stronger effect = lower value, cell number ratio, induced over uninduced.
Where [11] appears, read: measured here: relative caspase fold change +Dox/-Dox.
[12] abbreviates: measured here: total cells with miR-34 induction, stronger effect = lower value.
Setting [13] is: measured here: total cells without miR-34 induction.

ATP-dependent translocase ABCB1 (Homo sapiens), sequence (P08183 whole entry, looked up): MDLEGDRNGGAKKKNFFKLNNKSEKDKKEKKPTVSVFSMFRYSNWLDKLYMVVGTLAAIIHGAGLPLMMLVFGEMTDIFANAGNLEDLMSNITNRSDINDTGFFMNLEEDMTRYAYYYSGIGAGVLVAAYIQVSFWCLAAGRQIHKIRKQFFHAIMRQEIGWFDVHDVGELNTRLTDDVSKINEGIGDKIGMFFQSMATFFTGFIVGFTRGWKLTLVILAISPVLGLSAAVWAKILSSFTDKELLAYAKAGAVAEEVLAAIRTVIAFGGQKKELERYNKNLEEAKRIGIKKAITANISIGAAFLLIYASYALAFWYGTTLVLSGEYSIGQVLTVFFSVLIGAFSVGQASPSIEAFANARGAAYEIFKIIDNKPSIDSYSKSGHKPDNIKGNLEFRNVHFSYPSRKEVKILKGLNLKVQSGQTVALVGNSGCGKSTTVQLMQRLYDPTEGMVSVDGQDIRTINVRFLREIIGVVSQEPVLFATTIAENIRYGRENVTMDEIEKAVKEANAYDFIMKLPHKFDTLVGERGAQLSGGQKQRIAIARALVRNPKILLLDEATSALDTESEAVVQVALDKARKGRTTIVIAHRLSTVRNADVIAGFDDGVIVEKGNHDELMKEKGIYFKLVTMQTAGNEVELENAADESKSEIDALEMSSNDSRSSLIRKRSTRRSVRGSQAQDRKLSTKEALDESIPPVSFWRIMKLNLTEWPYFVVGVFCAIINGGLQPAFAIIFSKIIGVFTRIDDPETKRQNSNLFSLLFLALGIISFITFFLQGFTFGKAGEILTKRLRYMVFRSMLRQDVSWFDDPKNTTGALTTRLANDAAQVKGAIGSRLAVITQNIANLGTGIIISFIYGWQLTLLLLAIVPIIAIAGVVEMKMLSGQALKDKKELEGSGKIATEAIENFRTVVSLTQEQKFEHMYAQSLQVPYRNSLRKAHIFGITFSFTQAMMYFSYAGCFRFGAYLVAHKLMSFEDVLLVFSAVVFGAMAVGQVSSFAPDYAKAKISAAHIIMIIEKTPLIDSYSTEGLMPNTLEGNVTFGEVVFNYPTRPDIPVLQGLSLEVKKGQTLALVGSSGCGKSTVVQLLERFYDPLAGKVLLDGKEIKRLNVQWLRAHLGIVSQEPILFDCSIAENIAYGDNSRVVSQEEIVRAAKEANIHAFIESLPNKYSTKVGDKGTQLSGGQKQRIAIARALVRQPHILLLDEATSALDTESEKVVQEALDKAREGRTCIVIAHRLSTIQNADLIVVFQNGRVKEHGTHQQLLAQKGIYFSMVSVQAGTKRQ

Consider `C=C1C(=O)O[C@@H]2[C@H]3O[C@]3(C)CCC=C(C)CC[C@@H]12`, for which the period change in assay [1] was -0.22 h (inactive). For the same molecule, the inhibition in assay [2] is -6% (inactive). The fluorescence ratio (interference) in [3] is 1 (inactive). The values for the fold change in [4] (setting [10]) and in [4] (setting [11]) were 1.05 (inactive) and 1.06, respectively. The cell count in assay [4] (setting [12]) stood at 5750; in assay [4] (setting [13]) it was 5500. Also, in assay [5], the result was inactive. For the same molecule, in assay [6], the z-score was -1.27 (inactive).
Consider `CCCCN(CC)c1nc(C)nc2c1c(C)cn2-c1c(C)cc(C)cc1C`, for which the fold change in assay [4] (setting [10]) was 1.08 (inactive); in [4] (setting [11]) it was 0.964. The cell count in assay [4] (setting [12]) worked out at 6200; in [4] (setting [13]), 5770. For the same molecule, in assay [5], the molecule was classed as inactive. Also, the z-score in assay [6] is -1.29 (inactive).
For the molecule `COc1ccc2c(c1)c(CC(=O)O)c(C)n2C(=O)c1ccccc1`, the period change in [1] was 0.15 h (inactive). Further, the inhibition in assay [2] was -2% (inactive). In addition, the fluorescence ratio (interference) in assay [3] is 1 (inactive). Moreover, the fold change in assay [4] (setting [10]) was 1.07 (inactive); in assay [4] (setting [11]), 1.77. The cell count in assay [4] (setting [12]) turned out to be 9380; in assay [4] (setting [13]), 8810. For the same molecule, the result in assay [5] was inactive. The z-score in [6] was 1.18 (inactive).
Regarding `CNCCNS(=O)(=O)c1cccc2cnccc12`, in assay [1], the period change is 0.23 h (inactive). In addition, the survival in assay [7] was 194 (active). Further, the parasite load remaining in assay [8] was 51% (inactive). Besides, in [8], the viability came to 111%. The inhibition in assay [2] is -6% (inactive). Also, the fluorescence ratio (interference) in [3] is 0.9 (inactive). Further, the fold change was 1.05 (inactive) in [4] (setting [10]) and 1.37 in [4] (setting [11]). The cell count in assay [4] (setting [12]) was 10700; in [4] (setting [13]) it was 10200. Besides, the outcome in assay [5] was inactive. Also, the z-score in assay [6] was -0.89 (inactive).
Regarding `Fc1ccc2[nH]c(CN3CCN(c4ccccn4)CC3)cc2c1`, the values for the fold change in assay [4] (setting [10]) and in [4] (setting [11]) were 0.975 (inactive) and 1.18, respectively. The cell count in [4] (setting [12]) was 8710; in [4] (setting [13]) it was 8930. Also, the molecule was called inactive in assay [5]. The z-score in assay [6] is -1.13 (inactive).
`CS(=O)(=O)c1ccc(-n2nc(C(F)(F)F)cc2-c2ccc(F)cc2)cc1`: the fold change in [4] (setting [10]) was 1.12 (inactive); in assay [4] (setting [11]), 0.872. For the same molecule, the cell count in [4] (setting [12]) is 9270; in assay [4] (setting [13]), 8270. For the same molecule, the call in assay [5] was inactive. Moreover, in assay [6], the z-score was 0.62 (inactive).
On to `N[C@@H](Cc1cnc[nH]1)C(=O)O`, for which, in assay [1], the period change was 0.03 h (inactive). In addition, the inhibition in [2] is 0% (inactive). The fluorescence ratio (interference) in assay [3] was 1.1 (inactive). In addition, the fold change in assay [4] (setting [10]) is 0.99 (inactive); in [4] (setting [11]) it was 1.08. Moreover, the cell count was found to be 9970 in assay [4] (setting [12]) and 10100 in [4] (setting [13]). Further, the outcome in assay [5] was inactive. In addition, in [6], the z-score is 0.865 (inactive).
As to `CCC1(O)CC2CN(CCc3c([nH]c4ccccc34)[C@@](C(=O)OC)(c3cc4c(cc3OC)N(C=O)C3[C@]45CCN4CC=C[C@@](CC)([C@@H](OC(C)=O)[C@]3(O)C(=O)OC)[C@H]45)C2)C1` (stereo partly drawn), the period change in assay [1] is 0.81 h (active). Besides, the inhibition in assay [2] is 2% (inactive). Besides, in assay [3], the fluorescence ratio (interference) is 1 (inactive). In addition, the fold change in [4] (setting [10]) is 1.3 (inactive); in assay [4] (setting [11]), 1.29. The values for the cell count in assay [4] (setting [12]) and in assay [4] (setting [13]) were 1490 and 1140, respectively. For the same molecule, the outcome in assay [5] was inactive. Moreover, the z-score in [6] is -0.935 (inactive).
For the molecule `N=C(N)c1ccccc1`, in assay [1], the period change was -0.055 h (inactive). Further, the inhibition in assay [2] was -2% (inactive). Besides, the fluorescence ratio (interference) in [3] was 1 (inactive). Also, the fold change in [4] (setting [10]) was 1.03 (inactive); in [4] (setting [11]), 1.99. The cell count in [4] (setting [12]) was found to be 10800; in assay [4] (setting [13]), 10500. Further, the molecule was classed as inactive in assay [5]. Moreover, in assay [6], the z-score was 0.605 (inactive).
Turning to `COc1cc(OC)c(/C=C2/C(=O)Nc3ccccc32)c(OC)c1`, the period change in assay [1] was -0.54 h (inactive). The parasite load remaining in assay [8] was 35.9% (inactive). Also, the viability in assay [8] worked out at 78.8%. For the same molecule, the inhibition in assay [2] was -1% (inactive). In addition, in assay [3], the fluorescence ratio (interference) was 1 (inactive). Moreover, the fold change in [4] (setting [10]) is 1.2 (inactive); in assay [4] (setting [11]), 0.628. In addition, the results for the cell count in assay [4] (setting [12]) and in assay [4] (setting [13]) were 2100 and 1750, respectively. In assay [5], the call was inactive. Moreover, the z-score in assay [6] is -1.29 (inactive).
`S=C(Nc1ccccc1)Nc1nccs1`: in assay [9], the fluorescence slope change was 65.3% (active). Moreover, the period change in assay [1] is 0.02 h (inactive). For the same molecule, the inhibition in assay [2] was -3% (inactive). The fluorescence ratio (interference) in assay [3] is 1 (inactive). For the same molecule, the fold change in assay [4] (setting [10]) was 1.08 (inactive); in assay [4] (setting [11]) it was 0.629. For the same molecule, the cell count in assay [4] (setting [12]) is 6230; in [4] (setting [13]), 5760. In assay [5], the call was inactive. Besides, in assay [6], the z-score is -1.19 (inactive).
Turning to `O=C(NOCC1CC1)c1cc(Br)c(F)c(F)c1Nc1ccc(I)cc1Cl`, the fold change in assay [4] (setting [10]) was 1.16 (inactive); in [4] (setting [11]), 1.35. Also, the cell count worked out at 1380 in assay [4] (setting [12]) and 1180 in assay [4] (setting [13]). Also, in assay [5], the result was inactive. In addition, the z-score in assay [6] was -1.36 (inactive).
As for `CN1C2CC(OC(=O)[C@H](CO)c3ccccc3)CC1C1OC12` (stereo partly drawn), the period change in assay [1] is 0.01 h (inactive). In assay [7], the survival is 4.58 (inactive). The inhibition in assay [2] is -4% (inactive). Also, the fluorescence ratio (interference) in assay [3] is 1 (inactive). In addition, the fold change in assay [4] (setting [10]) was 0.96 (inactive); in [4] (setting [11]) it was 0.75. Besides, the cell count in assay [4] (setting [12]) came out at 10100; in assay [4] (setting [13]), 10500. Further, the result in assay [5] was inactive. Further, in assay [6], the z-score was 0.535 (inactive).
With `O=C1C2C=CC=CC2=NC(=S)N1CCN1CCC(=C(c2ccc(F)cc2)c2ccc(F)cc2)CC1` (stereo not drawn), the period change in assay [1] was -0.295 h (inactive). Besides, the inhibition in assay [2] is 1% (inactive). Moreover, the fluorescence ratio (interference) in [3] was 1 (inactive). Also, the fold change in [4] (setting [10]) is 0.996 (inactive); in [4] (setting [11]) it was 1.03. The cell count came to 9730 in [4] (setting [12]) and 9760 in [4] (setting [13]). Moreover, in assay [5], the result was inactive. Also, the z-score in [6] is -0.96 (inactive).
For `S=c1[nH]c(-c2ccccc2)cn1-c1ccccc1`, the fold change in [4] (setting [10]) was 0.982 (inactive); in assay [4] (setting [11]) it was 1.24. Further, the values for the cell count in [4] (setting [12]) and in assay [4] (setting [13]) were 9110 and 9280, respectively. Also, the outcome in assay [5] was inactive. In addition, the z-score in assay [6] was -0.15 (inactive).
Turning to `CC(C)(NS(=O)(=O)c1ccc(Oc2ccc(F)cc2)cc1)C(=O)NO`, the fold change in [4] (setting [10]) was 1.15 (inactive); in [4] (setting [11]), 0.625. Also, the cell count in assay [4] (setting [12]) amounted to 7840; in assay [4] (setting [13]), 6810. The molecule was classed as inactive in assay [5]. In assay [6], the z-score was -1.27 (inactive).
For `CCCCCCC/C=C\CCCCCCCCC(=O)O`, in assay [1], the period change was 0.02 h (inactive). In addition, the inhibition in [2] is -4% (inactive). The fluorescence ratio (interference) in assay [3] is 0.9 (inactive). The fold change is 1.08 (inactive) in [4] (setting [10]) and 0.494 in [4] (setting [11]). The cell count in [4] (setting [12]) came to 10900; in assay [4] (setting [13]), 10100. In addition, the result in assay [5] was inactive. Besides, the z-score in assay [6] was 0.87 (inactive).
On to `COC(=O)C1=C(C)NC(C)=C(C(=O)OC)C1c1cccc(NC(=O)NCCCN2CCC(c3cccc(OC)c3)CC2)c1`, for which the fold change in assay [4] (setting [10]) was 1.58 (inactive); in assay [4] (setting [11]), 0.349. Moreover, the figures for the cell count in assay [4] (setting [12]) and in [4] (setting [13]) were 2200 and 1390, respectively. Moreover, the call in [5] was inactive. Also, the z-score in [6] is -1.35 (inactive).

The record behind these values is PubChem BioAssay.
